In PubChem BioAssay one finds fold change, cell count and fold fluorescence data, which are given here for 30 molecules.

Several values for one entry are separate records, joined by “and”; a condition that tells them apart may be missing. Equal entries are not always repeated. Activity calls are given as the source filed them.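 The calls were made as follows, unless noted: active = compounds whose cell count with miR-34 switched on is under 0.7 times the count with it off; inactive = the rest.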

A short description of test [1]: sensitizers of A549 cells to miR-34 induction, primary screen, imaging, A549 dox-inducible miR-34, nuclei and caspase counts (AID 1347080). Conditions: A549 miR-34 inducible, Hoechst nuclei count, 48 h.
Test [2] is described as follows: inhibitors of Cryptococcus chitosan production, flow cytometry, Cibacron Brilliant Red staining (AID 1347148; call rule not given here;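 also: compound exposure lasted three days at 37 degrees C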). Conditions: Cryptococcus neoformans chitosan, stronger effect = lower value; at 10 µM unless noted. On the technique in general: Flow cytometry measures light scatter and fluorescence of single cells or particles in a stream.
Setting [3] is: stronger effect = lower value, cell number ratio, induced over uninduced.
Where [4] appears, read: measured here: relative caspase fold change +Dox/-Dox.
Where [5] appears, read: measured here: total cells with miR-34 induction, stronger effect = lower value.
Setting [6] is: measured here: total cells without miR-34 induction.

Take `COc1cc(/C=C\c2ccc(OC)c(O)c2)cc(OC)c1`: the fold change is 0.917 (inactive) in test [1] (setting [3]) and 0.882 in test [1] (setting [4]). The cell count was determined as 1120 in test [1] (setting [5]) and 1220 in test [1] (setting [6]).

For the molecule `CCCCCCC(=O)O[C@H]1CC[C@H]2[C@@H]3C[C@H](O)C4=CC(=O)CC[C@]4(C)[C@H]3CC[C@]12C`, the values for the fold change in test [1] (stronger effect = lower value) and in test [1] (setting [4]) were 0.966 (inactive) and 1.11, respectively. Also, the values for the cell count in test [1] (setting [5]) and in test [1] (setting [6]) were 5330 and 5520, respectively.

As to `C=C(C)[C@@H]1CCC(C)=C[C@H]1c1c(C)cc(O)cc1O`, the fold change in test [1] (setting [3]) was 0.943 (inactive); in test [1] (setting [4]) it was 0.916. In addition, the cell count in test [1] (setting [5]) is 5200; in test [1] (setting [6]), 5510.

On to `c1cc2ccsc2c(N2CCNCC2)n1`, for which the figures for the fold change in test [1] (setting [3]) and in test [1] (setting [4]) were 0.937 (inactive) and 0.656, respectively. The cell count in test [1] (setting [5]) was 5170; in test [1] (setting [6]) it was 5520.

As for `c1cc2cc(N3CCNCC3)ccc2cn1`, the fold change in test [1] (setting [3]) is 0.956 (inactive); in test [1] (setting [4]) it was 0.665. Besides, the cell count in test [1] (setting [5]) came out at 5380; in test [1] (setting [6]), 5630.

In the case of `CC1(O)C[C@@]23C[C@@H](O)[C@@]4(O)[C@@H](C[C@H](O)C4(C)C)[C@](C)(O)[C@@H]2CCC1[C@H]3O` (some centres not stated), the fold change is 0.932 (inactive) in test [1] (stronger effect = lower value) and 1.15 in test [1] (setting [4]). Further, the cell count amounted to 6010 in test [1] (setting [5]) and 6440 in test [1] (setting [6]).

As for `C=C1[C@@H](C)[C@H]2[C@H](Cc3ccccc3)NC(=O)C23[C@H](OC(C)=O)/C=C/[C@](C)(O)C(=O)[C@@H](C)C/C=C/[C@H]3[C@@H]1O` (some centres not stated), the figures for the fold change in test [1] (setting [3]) and in test [1] (setting [4]) were 1.3 (inactive) and 0.464, respectively. Moreover, the results for the cell count in test [1] (setting [5]) and in test [1] (setting [6]) were 990 and 762, respectively.

On to `CN=C(NS(=O)(=O)c1ccc(Cl)cc1)N1C[C@H](c2ccccc2)C(c2ccc(Cl)cc2)=N1`, for which the fold change was 0.982 (inactive) in test [1] (setting [3]) and 1.16 in test [1] (setting [4]). The cell count in test [1] (setting [5]) was determined as 5510; in test [1] (setting [6]), 5610.

Take `CC1OC(=O)C(C(C)C)NC(=O)C(C(C)C)OC(=O)C(C(C)C)NC(=O)C(C)OC(=O)C(C(C)C)NC(=O)C(C(C)C)OC(=O)C(C(C)C)NC(=O)C(C)OC(=O)C(C(C)C)NC(=O)C(C(C)C)OC(=O)C(C(C)C)NC1=O` (configuration not stated): the fold change in test [1] (stronger effect = lower value) was 0.784 (inactive); in test [1] (setting [4]) it was 1.28. The cell count in test [1] (setting [5]) came out at 1020; in test [1] (setting [6]) it was 1300.

Regarding `CCCCC/C=C\C/C=C\C/C=C\C/C=C\CCCC(=O)NC`, the fold change was 0.953 (inactive) in test [1] (setting [3]) and 2.18 in test [1] (setting [4]). Also, the cell count in test [1] (setting [5]) was found to be 5880; in test [1] (setting [6]) it was 6170.

Take `CCCCCCCC/C=C\CCCCCCCC(=O)OC[C@@H](COP(O)(O)=S)OC`: the fold change is 1.15 (inactive) in test [1] (setting [3]) and 0.718 in test [1] (setting [4]). Further, the cell count in test [1] (setting [5]) came out at 6260; in test [1] (setting [6]) it was 5460.

For `CCCCCC(/C=C/C=O)OO` (configuration not stated), the fold change was 0.987 (inactive) in test [1] (setting [3]) and 1.26 in test [1] (setting [4]). The cell count in test [1] (setting [5]) was 5780; in test [1] (setting [6]), 5860.

Turning to `CCCCCCC(=O)O[C@H]1CC[C@H]2[C@@H]3C[C@@H](O)C4=CC(=O)CC[C@]4(C)[C@H]3CC[C@]12C`, the fold change in test [1] (stronger effect = lower value) was 0.966 (inactive); in test [1] (setting [4]), 0.446. Besides, the cell count in test [1] (setting [5]) worked out at 5500; in test [1] (setting [6]), 5700.

Consider `C[C@H](CCC(=O)O)C[C@H](C)C[C@H](C)C(=O)/C=C(\O)[C@H](C)C[C@H](C)C/C=C/[C@@H](C)[C@@H](O)[C@@H](C)[C@@H](O)C[C@@H]1CC[C@@](C)([C@H]2CC[C@@](C)([C@@H](C)O)O2)O1`, for which the results for the fold change in test [1] (setting [3]) and in test [1] (setting [4]) were 0.679 (active) and 0.922, respectively. Moreover, the cell count in test [1] (setting [5]) was found to be 621; in test [1] (setting [6]), 914.

For `COC(C/C=C/C=C/CC/C=C\CC(C)/C=C\C(=C/C(=O)O)CC(=O)O)/C(C)=C\C=C(/C)C(=O)O` (configuration not stated), the fold change was 0.975 (inactive) in test [1] (setting [3]) and 1.25 in test [1] (setting [4]). In addition, the cell count in test [1] (setting [5]) was determined as 5720; in test [1] (setting [6]), 5870. Further, the fold fluorescence in test [2] is 5.28 [at 10.3 µM] (inactive).

Turning to `CCCCC/C=C\C/C=C\C/C=C\C/C=C\CCCC(=O)N[C@@H](C)C(=O)O`, the fold change in test [1] (setting [3]) was 0.941 (inactive); in test [1] (setting [4]), 1.84. For the same molecule, the cell count in test [1] (setting [5]) stood at 5770; in test [1] (setting [6]), 6140.

Take `O=C(CCC/C=C\C[C@@H]1[C@@H](/C=C/[C@@H](O)COc2cccc(C(F)(F)F)c2)[C@H](O)C[C@@H]1O)NC(CO)CO`: the fold change in test [1] (stronger effect = lower value) is 0.98 (inactive); in test [1] (setting [4]), 0.862. In addition, the values for the cell count in test [1] (setting [5]) and in test [1] (setting [6]) were 5260 and 5370, respectively.

Take `CCNC(=O)[C@H]1O[C@@H](n2cnc3c(N)ncnc32)[C@@H](O)C1O` (some centres not stated): the fold change in test [1] (setting [3]) was 0.967 (inactive); in test [1] (setting [4]) it was 0.965. Further, the cell count in test [1] (setting [5]) came out at 6150; in test [1] (setting [6]), 6360.

Regarding `C=C1[C@@H](C)[C@H]2[C@H](Cc3ccccc3)NC(=O)[C@]23OC(=O)/C=C/[C@H](O)CCC[C@@H](C)C/C=C/[C@H]3[C@@H]1O`, the fold change in test [1] (stronger effect = lower value) is 1.14 (inactive); in test [1] (setting [4]), 1.09. Moreover, the cell count was found to be 1220 in test [1] (setting [5]) and 1060 in test [1] (setting [6]). Further, in test [2], the fold fluorescence was 6.64 [at 104.2 µM] (inactive).

On to `COC[C@H]([C@@H](O)[C@@H](O)C(=O)NCC[C@@H](C)c1nc(/C=C/C[C@H]2OC3(C[C@H](O)[C@H]2C)OC([C@@H](C[C@@H](O)[C@@H](C)[C@@H](O)[C@@H](C)/C=C(C)/C(C)=C/C=C/C(C)=C\C#N)OC)[C@@H](OP(=O)(O)O)C3(C)C)co1)N(C)C` (some centres not stated), for which the fold change in test [1] (stronger effect = lower value) is 0.801 (inactive); in test [1] (setting [4]) it was 1.44. For the same molecule, the cell count stood at 250 in test [1] (setting [5]) and 312 in test [1] (setting [6]). The fold fluorescence in test [2] was 9.76 [at 5 µM] (inactive).

As to `CCCCCCC(=O)O[C@H]1CC[C@H]2[C@@H]3C=CC4=CC(=O)CC[C@]4(C)[C@H]3CC[C@]12C`, the fold change in test [1] (stronger effect = lower value) was 0.948 (inactive); in test [1] (setting [4]), 0.362. Also, the results for the cell count in test [1] (setting [5]) and in test [1] (setting [6]) were 5660 and 5970, respectively.

In the case of `CCCCC/C=C\C/C=C\C/C=C\C/C=C\CCCC(=O)NOCCO`, the fold change is 0.931 (inactive) in test [1] (setting [3]) and 0.519 in test [1] (setting [4]). The cell count was 5500 in test [1] (setting [5]) and 5910 in test [1] (setting [6]).

In the case of `CC(C)(O)[C@H]1O[C@H]2CC[C@@]3(C)[C@@](O)(CC[C@H]4Cc5c([nH]c6ccccc56)[C@@]43C)C2=CC1=O`, the fold change in test [1] (stronger effect = lower value) was 1.09 (inactive); in test [1] (setting [4]), 1.67. Further, the results for the cell count in test [1] (setting [5]) and in test [1] (setting [6]) were 3780 and 3460, respectively. For the same molecule, the fold fluorescence in test [2] was 8.47 [at 114.8 µM] (inactive).

For `CCCN(CCCN)N(O)N=O`, the fold change in test [1] (setting [3]) was 1.05 (inactive); in test [1] (setting [4]), 0.825. The cell count in test [1] (setting [5]) was determined as 5850; in test [1] (setting [6]) it was 5540.

In the case of `CCOC(=O)CN1C(=O)CC(C[C@@H](O)C2C[C@@H](C)C[C@H](C)C2=O)CC1=O` (some centres not stated), the fold change in test [1] (stronger effect = lower value) was 1.01 (inactive); in test [1] (setting [4]), 1.21. The results for the cell count in test [1] (setting [5]) and in test [1] (setting [6]) were 4960 and 4910, respectively. In addition, the fold fluorescence in test [2] was 10.9 [at 136.1 µM] (inactive).

As to `CCCCC/C=C\C/C=C\C/C=C\C/C=C\CCCC(=O)NCc1ccc(O)c(OC)c1`, the fold change in test [1] (stronger effect = lower value) is 0.841 (inactive) and 1 (inactive); in test [1] (setting [4]) it was 1.08 and 0.996. Besides, the cell count was 2750 and 5480 in test [1] (setting [5]); 3270 and 5460 in test [1] (setting [6]). The fold fluorescence in test [2] was 5.97 [at 113.7 µM] (inactive).

Regarding `CCCCC/C=C\C/C=C\C/C=C\C/C=C\CCCC(=O)NC(CO)CO`, the fold change in test [1] (setting [3]) is 0.961 (inactive); in test [1] (setting [4]), 0.877. The figures for the cell count in test [1] (setting [5]) and in test [1] (setting [6]) were 5640 and 5870, respectively.

As to `COc1cc(CNC(=O)CCCCCCC(C)C)c(I)cc1O`, the fold change in test [1] (setting [3]) was 1.02 (inactive); in test [1] (setting [4]), 0.817. The cell count in test [1] (setting [5]) was determined as 5730; in test [1] (setting [6]) it was 5600.

Consider `CCCC(=O)N[C@H]1CCOC1=O`, for which the fold change in test [1] (setting [3]) was 0.907 (inactive); in test [1] (setting [4]) it was 0.504. Besides, the cell count in test [1] (setting [5]) stood at 6040; in test [1] (setting [6]) it was 6650.

Take `COC[C@H]1OC(=O)c2coc3c2[C@@]1(C)C1=C(C3=O)[C@@H]2CCC(=O)[C@@]2(C)C[C@H]1OC(C)=O`: the fold change in test [1] (stronger effect = lower value) is 0.997 (inactive); in test [1] (setting [4]) it was 1.29. In addition, the cell count in test [1] (setting [5]) turned out to be 1550; in test [1] (setting [6]), 1560. The fold fluorescence in test [2] was 5.16 [at 116.7 µM] (inactive).
